Compound activity deposited in PubChem by National Center for Advancing Translational Sciences (NCATS).
Only some compounds are listed: those with a hit (about 2.4% of all), similar ones and a draw of the others.
D2 ag-1 = D2 dopamine receptor (human) agonism | P14416 | activation, % at 2 µM | hit rate 0.53% among 340,000 | HEK293 T-REx D2 cells, calcium flux agonist mode;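 active means activation over 3 SD above normal in the single-dose calcium agonist read, cut at about 30% in these data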
Target sequence (P14416 whole entry, looked up): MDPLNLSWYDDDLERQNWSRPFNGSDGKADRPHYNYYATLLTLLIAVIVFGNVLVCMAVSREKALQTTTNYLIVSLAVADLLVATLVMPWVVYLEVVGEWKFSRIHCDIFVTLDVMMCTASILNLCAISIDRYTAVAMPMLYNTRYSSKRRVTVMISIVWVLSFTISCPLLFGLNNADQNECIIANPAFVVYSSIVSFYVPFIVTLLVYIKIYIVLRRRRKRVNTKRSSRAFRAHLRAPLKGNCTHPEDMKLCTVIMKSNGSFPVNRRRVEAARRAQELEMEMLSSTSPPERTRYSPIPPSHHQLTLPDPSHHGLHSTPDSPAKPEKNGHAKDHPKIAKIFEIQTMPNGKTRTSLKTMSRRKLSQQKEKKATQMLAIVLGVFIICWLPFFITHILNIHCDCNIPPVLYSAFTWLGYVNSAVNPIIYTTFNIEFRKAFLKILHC
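Agonism scored from kinetic calcium signal (1 read/sec, 180 s) following compound pin transfer, after a 10 s baseline. Cells: HEK293 Trex line expressing inducible D2 receptor coupled to calcium, dye-loaded after overnight culture at 30 C.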
D2 ag-2 = human D2 receptor agonism in beta-arrestin assay; P14416; DiscoveRx PathHunter D2 beta-arrestin, luminescence, 90 min; 100% = 57 uM dopamine signal; activation, % (test concentration not listed); hit rate 0.084% among 360,000; in the data active means activation above about 40%
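Agonist mode: compounds alone added to overnight-plated D2 PathHunter cells for 90 min at 37 C, with 57 uM final dopamine (EC100) defining full response. Beta-arrestin recruitment detected by chemiluminescent reagent, read after 1 h at ambient temperature.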
D2 PAM-1 = positively modulates the human D2 dopamine receptor allosterically; HEK293 T-REx D2, calcium flux, EC20 dopamine potentiation; potentiation, % at 10 µM; AID 485347; hit rate 0.34% among 340,000;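 active means potentiation over 3 SD above the plate norm, cut at about 30% in these data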
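Cells plated with tetracycline inducer and held overnight at 30 C; calcium dye loaded 30–90 min at room temperature; baseline taken, compound added and read 180 s; EC20 dopamine then added and read 180 s.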
D2 PAM-2 = positive allosteric modulators of human D2 dopamine receptor. P14416. hit rate 0.23% among 360,000. DiscoveRx D2 beta-arrestin cells, luminescence, 90 min; 100% = 57 uM dopamine signal. potentiation, % (test concentration not listed); in the data active means potentiation above about 50%
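D2 cells co-treated with compound plus 50 nM dopamine (EC20) for 90 min at 37 deg C to detect potentiation. Beta-arrestin recruitment was read as enzyme-fragment luminescence after 1 h at ambient temperature. Full response was set by 57 uM dopamine.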
D2 antag = D2 dopamine receptor (human) antagonism; HEK293 TREx D2 cells, calcium flux, dopamine EC80; inhibition, % at 10 µM; hit rate 2% among 340,000; in the data active means inhibition above about 30%; inactive means below that, where a call was filed
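Measurement of antagonist activity uses fluorescent calcium dye in inducible HEK293 T-REx D2 cells: 10 s baseline, compound addition with 180 s read, EC80 dopamine addition with a further 180 s read.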
A number is an active result; n = inactive; u = inconclusive; x = not tested or not shown.

SMILES	D2 ag-1	D2 ag-2	D2 PAM-1	D2 PAM-2	D2 antag
CCN(CC)CCOc1c(C)cccc1Cl	n	n	n	n	62.0
CC(C)N(Cc1cc2ccccc2[nH]c1=O)C(=O)c1cccc([N+](=O)[O-])c1	n	n	n	n	n
COc1ccc(CCn2c3c(c(=O)[nH]c2=O)C(NC(=O)c2ccc(C(C)(C)C)cc2)(C(F)(F)F)C(=O)N3)cc1OC (stereo unspecified)	n	x	n	x	x
Cc1cc(Br)ccc1NS(=O)(=O)c1c(C)[nH]c(=O)[nH]c1=O	n	n	n	n	n
CN(C(=O)CN1CCN(c2cnn(-c3ccccc3)c(=O)c2Cl)CC1)C1CCS(=O)(=O)C1 (stereo unspecified)	n	n	n	n	33.2
COC(=O)CSc1nnc(CNc2ccc(F)cc2)o1	n	n	n	n	n
CC1=C(C(=O)Nc2cc(Cl)ccc2C)C2(CCCCC2)OC1=O	n	x	n	x	x
CC(C)OCCCn1c(=S)[nH]c2ccc(N3CCOCC3)cc2c1=O	n	n	n	n	n
COc1ccc(CC(=O)N/N=C(\C)c2cccc(NC(=O)C3CC3)c2)cc1	n	n	n	n	n
Cc1ccccc1CN1CCN(S(=O)(=O)c2ccc(F)cc2)CC1	n	n	n	n	n
CC(NC(=O)c1ccco1)C(c1cccs1)N1CCN(c2ccccc2F)CC1 (stereo unspecified)	n	n	38	n	n
O=S(=O)(Nn1cnnc1)c1ccccc1Cl	n	n	n	n	30
Cc1cccc2sc(N(Cc3cccnc3)C(=O)c3cccs3)nc12	n	x	n	x	x
COC(=O)c1ccc([N+](=O)[O-])cc1N1C(=O)C2C3CCC(C3)C2C1=O (stereo unspecified)	n	u	n	n	52.7
CCCN1C2CCCC1CC(NC(=O)c1ccccc1)C2 (stereo unspecified)	n	n	n	n	30
COc1ccc(Cl)cc1N(C(=O)c1ccco1)C(C(=O)NC1CCCC1)c1cccnc1 (stereo unspecified)	n	n	n	n	n
Cc1cc(SCC(=O)N(C)c2c(N)n(Cc3ccccc3)c(=O)[nH]c2=O)nc2ccccc12	n	n	n	n	38.2
CCOC(=O)CSc1nc(C)cc(Oc2ccc(=O)n(C)n2)n1	n	n	n	n	36
COc1ccc(OCC(=O)Nc2ccc(NC(=O)c3cccs3)cc2)cc1	n	n	32	n	n
CC12CCC(C(=O)N3CCN(c4ccccc4)CC3)(CC1=O)C2(C)C (stereo unspecified)	n	n	n	n	n
CCOC(=O)C1=C(CN2CCN(c3ccc(Cl)cc3)CC2)NC(=O)NC1c1ccc(OC)cc1 (stereo unspecified)	n	x	n	x	x
Cc1cc(C)c(NC(=O)CN(C)S(=O)(=O)c2ccc3c(c2)n(C)c(=O)c(=O)n3C)c(C)c1	n	n	75	n	n
CCc1ccc(C(=O)c2cn(CC(=O)Nc3ccc4c(c3)OCO4)c3ccc(OC)cc3c2=O)cc1	n	x	n	x	x
COc1ccccc1NC(=O)CSc1oc(-c2ccco2)nc1S(=O)(=O)c1ccc(C)cc1	n	x	n	x	x
COC(=O)c1ccc(NC(=O)C2CCN(S(=O)(=O)c3ccc4c(c3)CCCN4C(C)=O)CC2)cc1	n	x	n	x	x
SMILES	D2 ag-1	D2 ag-2	D2 PAM-1	D2 PAM-2	D2 antag
O=C(NCc1ccccc1)Nc1cccn(Cc2ccccc2Cl)c1=O	n	n	n	n	33.2
O=C(COc1cccc2cccnc12)Nc1ccccc1N1CCOCC1	n	n	x	n	30
CC1CCN(C(=O)CN2C(=O)C(=O)N(C)C2=O)c2ccccc2S1 (stereo unspecified)	n	n	n	n	44
CCCCNc1c(-c2ccc(SC3CCCCC3)c(OC)c2)nc2ccc(C)cn12	x	n	x	n	x
C=CCn1c(SCc2ccc(C(=O)NCCO)cc2)nc2sc(C)c(C)c2c1=O	n	n	31	n	n
CCc1ccc(-n2nc(C)c3c(C(=O)Nc4cc(C)ccc4C)cc(C)nc32)cc1	n	x	n	x	x
CCN1/C(=C/C(C)=O)Sc2ccc(OC)cc21	x	n	x	n	x
CCN(CC(O)CON=C1c2ccccc2-c2ccccc21)S(=O)(=O)c1ccc(C)cc1 (stereo unspecified)	n	n	n	n	34
COc1ccc(N2C(=O)C(CC(=O)Nc3ccccc3)N(CCC3=CCCCC3)C2=O)cc1 (stereo unspecified)	n	x	n	x	x
O=C(O)c1ccccc1-c1ccccc1C(=O)NNc1ccccc1	37	n	n	n	n
C=CC[N+](C)(C)CCCNC(=O)/C=N/O	n	n	n	n	61.8
CCC1CCCCN1C(=O)Cn1c(=O)n(CCCCCC(=O)NCc2ccccc2Cl)c(=O)c2sccc21 (stereo unspecified)	n	x	n	x	x
Cc1cc(NC(=O)CCC(=O)N(c2ccc(C)c(F)c2)C(C(=O)NC2CCCC2)c2ccco2)no1 (stereo unspecified)	x	n	n	n	x
Oc1nc(Nc2ccc(F)cc2)sc1/C=C1\C=Nc2ccccc21	n	n	n	n	n
CC1(C)Nc2ccc(O)cc2-c2c1ssc2=S	n	n	n	n	36
OC1(c2ccc(F)cc2)CCN(Cc2cccnc2)CC1	n	n	n	n	34
COc1ccc2c(C(=O)CN3CCN(c4ccccc4)CC3)c[nH]c2c1	56	n	n	n	41
C=CCn1c(SCC(=O)Nc2ncc(Cc3ccc(Br)cc3)s2)nnc1-c1ccncc1	n	n	32	n	n
COc1ccc(C(=O)NC2CC3CCCC(C2)N3Cc2ccccc2)cc1 (stereo unspecified)	n	n	n	n	82
Cc1ccc(-c2nnc(-c3ccc4c(c3)OCO4)o2)cc1	n	n	n	n	n
CN1CCN(c2nc(NCc3ccco3)nc(N)c2[N+](=O)[O-])CC1	n	n	n	n	77.2
CC(C)=C1C2CCC1C(C(=O)NCCc1ccccc1)C2C(=O)O (stereo unspecified)	39	n	n	n	n
O=C(O)CCSc1nc(C(F)(F)F)cc(=O)n1-c1ccccc1	n	n	n	n	33
CCOC(=O)c1[nH]c2c(c1-c1ccccc1)C(=O)CC(c1ccccc1)C2 (stereo unspecified)	n	n	n	n	31
CCc1ccc(-c2nc(SCC(=O)NCCOC)c(-c3ccc(C)cc3)[nH]2)cc1	n	x	n	x	x
SMILES	D2 ag-1	D2 ag-2	D2 PAM-1	D2 PAM-2	D2 antag
Clc1ccc(OCCCNCc2ccccc2)c2ccccc12	n	n	n	n	41.5
c1nnc(-c2ccc3c(c2)OCO3)o1	n	n	n	n	31
CCCn1c(C2CCCN2c2nc(C)cs2)nc2cc(Cl)c(Cl)cc21 (stereo unspecified)	n	n	n	n	n
CCOc1ccc(CCNc2ncnc3onc(-c4ccc(F)cc4)c23)cc1OCC	n	x	n	x	x
O=C(O)c1ccc(N2CCCS2(=O)=O)cc1	n	n	n	n	34
CCOC(=O)C(=CNc1ccc(OC)cc1[N+](=O)[O-])C(=O)OCC	n	n	n	n	31
